Screening data: PubChem BioAssay, National Center for Advancing Translational Sciences (NCATS)
Rows were chosen to be rich in hits. Some 2.9% of all compounds tested hit in one or more screens of this group.
TRPML1 agonist: agonists of human TRPML1 channel; TRPML1-expressing cells, Ca2+ dye fluorescence, FDSS; activation, % (test concentration not listed); 410,000 tested, 0.12% active; AID 624414; in the data active means activation above about 50%; inconclusive means mostly about 30% to 49%
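Agonist activity was taken from a 110 s kinetic Ca2+ dye read on the FDSS after pinning compounds onto TRPML1-DL cells. The cells were seeded at 1,500/well with Tet inducer, incubated about 16 h, then dye-loaded at room temperature.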
DRD3 agonist: activates the human D3 dopamine receptor | D3R DiscoveRx beta-arrestin cells, luminescence, 90 min | AID 652048 | max activation, % | 410,000 tested, 0.58% active | P35462; in the data active means max activation above about 30%
Target sequence (P35462 whole entry, looked up): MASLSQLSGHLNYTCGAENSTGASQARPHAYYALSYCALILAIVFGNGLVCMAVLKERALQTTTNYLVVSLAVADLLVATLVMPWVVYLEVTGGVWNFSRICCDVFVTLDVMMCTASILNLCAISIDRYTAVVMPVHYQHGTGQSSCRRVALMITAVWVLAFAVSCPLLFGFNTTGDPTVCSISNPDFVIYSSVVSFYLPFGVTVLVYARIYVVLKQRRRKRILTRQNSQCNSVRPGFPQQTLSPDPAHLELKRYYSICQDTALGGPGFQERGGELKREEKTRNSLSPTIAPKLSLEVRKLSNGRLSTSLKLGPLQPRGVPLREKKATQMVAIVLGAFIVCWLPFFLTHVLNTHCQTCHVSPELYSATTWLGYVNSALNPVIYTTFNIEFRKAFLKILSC
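Cells at 1500/well, incubated overnight, then treated with pinned compounds (dopamine as control) for 90 min at 37 degrees C. DiscoveRx reagent added for 30 - 60 minutes at room temperature; luminescence read.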
TRPML1 inh: inhibitors of human TRPML1 channel. Q9GZU1. TRPML1-inducible cells, Ca2+ dye fluorescence, FDSS; hits give low values; inhibition of EC80 agonist-evoked calcium signal. activity change, negative = inhibition, % (no concentration beside the values). 390,000 tested, 0.02% active; in the data active means activity change below about -50%; inconclusive means between about -30% and that limit;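 further: stimulus is agonist 54-4 at its EC80 concentration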
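Tet-induced TRPML1-DL cells loaded with Ca8 no-wash calcium dye were read kinetically on FDSS. Compound addition was followed by EC80 agonist 54-4 (4 uM final); inhibition was read over 110 s.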
D3 antag: blocks the human D3 dopamine receptor; P35462; D3R cells, DiscoveRx beta-arrestin luminescence, antagonist mode; hits give low values; max response, negative = inhibition, %; 360,000 tested, 2.5% active; AID 652054; in the data active means max response below about -50%; inconclusive means no clear call, values can overlap the other calls
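Cells expressing the human receptor were seeded at 1500 cells/well, incubated overnight at 37 degrees C in 5% CO2, then exposed to library compounds with dopamine controls for 90 minutes at 37 degrees C before luminescent detection.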
Numbers stand for hits; i = inactive; ? = inconclusive; nt = no result given; ! = not confirmed by another sample.

SMILES | TRPML1 agonist | DRD3 agonist | TRPML1 inh | D3 antag
COc1ccc(Br)cc1CN1CCN(CCO)CC1 | i | i | i | -86.7
C[C@]12CC[C@H]3[C@@H](CC[C@@]45O[C@@H]4C(O)=C(C#N)C[C@]35C)[C@@H]1CC[C@@H]2O | nt | i | nt | nt
CCN(CC)Cc1nccn1-c1ccc([N+](=O)[O-])cc1C(=O)c1ccccc1Cl | nt | i | nt | nt
COc1cc([C@@H]2c3cc4c(cc3[C@@H](O)C3COC(=O)C32)OCO4)cc(OC)c1O (stereo not given in full) | i | nt | nt | nt
Clc1ccc2c(c1)C(OC1CN3CCC1CC3)c1ccccc1CS2 (stereo not given) | i | i | i | i
O=[N+]([O-])c1cccc(CN2CCN(Cc3ccc(Cl)cc3)CC2)c1 | i | i | i | -79.1
O=[N+]([O-])c1ccc(N(CCO)CCO)c2c1no[n+]2[O-] | i | i | i | -99
CCC(=O)Nc1ccccc1 | nt | i | nt | i
COc1cc([C@@H]2c3cc4c(c(O)c3C[C@H]3COC(=O)[C@@H]32)OCO4)cc(OC)c1OC | i | nt | nt | nt
CCN(CC)CCN=Cc1c(O)n(C2CCCCCC2)c(=O)[nH]c1=O | i | 39.3 | i | i
c1cc2ccc3cccc4ccc(c1)c2c34 | nt | i | nt | nt
Cn1cnc(CCN)c1 | i | i | i | -77.1
O=C1C(=O)c2ccccc2-c2ccccc21 | i | i | i | -67.2
Cc1ccc(CN2Cc3ccc(Br)cc3-n3nncc3C2)cc1 | i | i | nt | -55.5
CC(C)CCNC(=O)c1c(N)n(Cc2ccc3c(c2)OCO3)c2nc3ccccc3nc12 | i | 34.9 | i | i
COc1ccc(NC(=O)CN2C(=O)CN=C(c3ccccc3)c3ccccc32)c(OC)c1 | i | i | i | nt
Cc1nnc(NC(=O)c2cccn(Cc3ccccc3F)c2=O)s1 | i | i | i | nt
COc1ccccc1N1CCN(Cc2ccc(Br)s2)CC1 | i | i | i | -69
CCCCC[C@@H](O)C1C(=O)OC(C)[C@H](O)/C=C/C=C/C=C/C=C/C=C(\C)C(O)C(O)C(O)C[C@H](O)C[C@H](O)C[C@H](O)C[C@H](O)C[C@@H]1O (stereo not given in full) | nt | i | nt | nt
CCc1ccc(CN2CCN(Cc3cc(Br)ccc3O)CC2)cc1 | i | i | i | -80.4
COc1cc(C)c(CN2CCN(c3ccccc3)CC2)cc1C | i | i | i | -65
Cc1ccccc1-n1c(C)nc2ccccc2c1=O | i | 67.8! | i | i
c1cc2c(cc1CN1CCNCC1)OCO2 | i | i | i | i
Fc1ccc2c(c1)nnn2C1CCN(Cc2ccccc2)CC1 | i | i | i | -78
CN(C)CCSC1c2ccccc2CSc2ccccc21 (stereo not given) | i | i | i | -102
SMILES | TRPML1 agonist | DRD3 agonist | TRPML1 inh | D3 antag
CCCCCCC(C)(C)c1ccc([C@@H]2C[C@H](O)CC[C@H]2CCCO)c(O)c1 | i | 70 | i | i
CN(C)CCN=Cc1c(O)n(C2CCCCCC2)c(=O)[nH]c1=O | i | i | i | i
c1ccc(C(OCCN2CCN(c3ncccn3)CC2)c2ccccc2)cc1 | i | i | i | -116
CC[C@H]1C[C@@H]2C[C@H]3c4[nH]c5ccc(OC)cc5c4CCN(C2)[C@@H]13 | nt | i | nt | nt
CCN(CC)CCO[C@H]1CC[C@@]2(C)C(=CC[C@@H]3[C@@H]2CC[C@]2(C)C(=O)CC[C@@H]32)C1 | nt | 34 | nt | nt
CC(=NCCCO)c1c(O)n(Cc2ccccc2)c(=O)[nH]c1=O | i | i | i | i
CCN1CCN(Cc2cc(Br)cc(Br)c2O)CC1 | i | i | i | ?
CCOC(=O)C1(c2ccccc2)CCN(CCC(=O)Nc2cccc(Br)c2)CC1 | i | i | i | -87.2
Oc1ccc(Br)cc1CN1CCN(c2ccccc2)CC1 | i | i | i | -94.6
CCC(=O)C(CC(C)N(C)C)(c1ccccc1)c1ccccc1 (stereo not given) | nt | i | nt | nt
COc1cc(C[C@@H](C)N)c(OC)cc1Br | nt | i | nt | nt
Cc1ccc(C(=O)N[C@@H](C)CN2C3=NC[C@@H](Cc4ccccc4)N3C[C@H]2Cc2ccc(O)cc2)cc1Br | i | i | i | -70
O=c1[nH]c2ccccc2n1C1CCN(C(c2cc3ccccc3o2)c2nnnn2-c2ccc3c(c2)OCCO3)CC1 (stereo not given) | i | 43 | i | i
